Laboratory results reported in PubChem BioAssay (NCI).
The panel holds about 83,000 compounds, 20% with a hit somewhere; the sample as a whole holds those more often.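 Results are percent growth after 48 hours of single-concentration exposure. 100 means growth as in untreated cells, lower positive values show inhibition; negative values down to -100 show cell death.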 A number with no mark means an inactive call. Active and inactive are the calls of the source. How the source made its calls: active means growth percent below 10; inactive means the rest.

What was measured:
Assay in all cases: NCI-60 one-dose screen, 48 h (100 = growth as untreated, 0 = no growth, -100 = all killed)
Details in all cases: 10 µM unless noted
HCT-15 colon = tested on: HCT-15 colon
HT29 colon = tested on: HT29 colon
SNB-75 CNS = tested on: SNB-75 CNS
SNB-19 CNS = tested on: SNB-19 CNS
U251 CNS = tested on: U251 CNS
PC-3 prostate = tested on: PC-3 prostate
SK-MEL-5 melanoma = tested on: SK-MEL-5 melanoma
UACC-62 melanoma = tested on: UACC-62 melanoma
LOX IMVI melanoma = tested on: LOX IMVI melanoma
SK-MEL-28 melanoma = tested on: SK-MEL-28 melanoma

Structure (SMILES)	growth (HCT-15 colon)	growth (HT29 colon)	growth (SNB-75 CNS)	growth (SNB-19 CNS)	growth (U251 CNS)	growth (PC-3 prostate)	growth (SK-MEL-5 melanoma)	growth (UACC-62 melanoma)	growth (LOX IMVI melanoma)	growth (SK-MEL-28 melanoma)
Brc1ccc(-c2cc(-c3ccc4c(c3)OC=CO4)n[nH]2)s1	61.9%	74.1%	74%	91.7%	88.8%	101%	89.4%	83.2%	89.9%	91.6%
Cc1cc(=O)oc2cc(OCCCOc3ccc(/C=C/C(=O)Nc4ccc(Br)cc4)cc3)ccc12	82.3%	90.8%	115%	86.9%	97.8%	81.8%	85%	94.5%	67.9%	86.6%
CCC(=C(c1ccc(OCCN(C)C)cc1)c1ccc(OCCN(C)C)cc1)c1ccc(Cl)cc1	-74.8% (active)	-38.9% (active)	17.7%	-39.8% (active)	-64.5% (active)	-12.1% (active)	-95.8% (active)	-73.6% (active)	-98.1% (active)	-83.3% (active)
Cc1ccc2c(n1)C(=O)C(Cl)=C(Nc1ccc(C)c(C)c1)C2=O	23.6%	103%	87.6%	56.2%	71.8%	45.3%	6.91% (active)	49.3%	0.982% (active)	58.3%
O=[N+]([O-])c1ccc(NC(=S)NNC(=S)Nc2ccc(F)cc2)cc1	61.7%	98%	103%	94.4%	90.5%	76.5%	89.9%	58.8%	72.3%	98.4%
COc1ccc(-c2c3c(cn2Cc2cccc(OC)c2)-c2oncc2CCC3)cc1	95.1%	109%	103%	93.4%	93.2%	85.4%	100%	79.3%	95.2%	110%
Cn1cc(-c2nn3cc(-c4ccncc4)nc3s2)c2cc(Br)ccc21	18%	4.54% (active)	45.9%	81.7%	54.7%	30.2%	57.9%	61.5%	52.5%	94.2%
C[C@]12CC[C@H]3[C@@H](CC=C4C[C@@H](O)CC[C@@]43C)[C@@H]1CC[C@@H]2[C@](C)(O)CCc1cccnc1	70.2%	69.1%	62%	71.4%	74.1%	70.1%	7.89% (active)	62.6%	75.9%	74.4%
COc1ccc(OC)c(NC(=O)CCCCCCNC(=O)C(O)(O)C(F)(F)F)c1	59.4%	23.6%	56.1%	63.5%	41.8%	51.4%	16.6%	13%	32.3%	35.6%
Cc1cc(C)cc(NC2=C(Cl)C(=O)c3nc(C)ccc3C2=O)c1	9.74% (active)	107%	96.4%	75.9%	89.8%	59.4%	69%	92.7%	-3.79% (active)	81.8%
O=C(/C=C/c1ccc(Cl)c(Cl)c1)Nc1ncc(Cc2ccc(Cl)c(Cl)c2)s1	29%	36.2%	95.5%	74%	58.2%	45.3%	51.4%	10.3%	23.3%	48.5%
CCCCSC1=C(Cl)CN(c2ccccc2)C1=O	101%	114%	105%	101%	99.6%	103%	101%	95.7%	36.4%	101%
COc1ccccc1/C=C1\Oc2ccc(O)c(O)c2C1=O	77.5%	105%	82.6%	86.4%	86.8%	98.7%	99%	92.1%	83.5%	94%
Cc1ccc(NC(=O)Nc2nc3ccc([N+](=O)[O-])cc3s2)cc1	7.79% (active)	11.7%	1.44% (active)	11.3%	4.96% (active)	-1.61% (active)	-55% (active)	9.49% (active)	11.6%	14.8%
COC(=O)[C@@H](Cc1c[nH]c2ccccc12)NC(=O)CCCCOc1cc(O)c2c(=O)cc(-c3ccccc3)oc2c1	80.8%	107%	72.3%	89.4%	92.2%	73.6%	-97.8% (active)	66.3%	54.7%	101%
Cc1csc(/N=C(N)/N=C(\N)c2cccs2)n1	100%	116%	94.3%	103%	97%	92.3%	99.5%	94.7%	104%	117%
COc1cc(OC)cc(-c2cc(-c3c[nH]c4ccccc34)nc(-c3c[nH]c4ccccc34)c2C#N)c1	102%	108%	87.6%	96.6%	100%	93.6%	98.5%	93.6%	82.7%	101%
Oc1[nH]c2ccc(Cl)cc2c1N=Nc1nc(N=Nc2c(O)[nH]c3ccc(Cl)cc23)nc(N2CCCCC2)n1	88.4%	39.3%	95.3%	42.1%	19.8%	19.5%	87%	88.5%	24.6%	97.5%
CNC(=O)c1cc(-n2ccc3cc(NC(=O)Nc4ccc(N5CCN(C)CC5)c(C(F)(F)F)c4)ccc32)ccn1	23.8%	0.845% (active)	56.3%	83.1%	46.6%	60.8%	79%	98.7%	-72.8% (active)	-85.6% (active)
O=c1c2cc(-c3ccc(F)cc3F)ccc2n(O)c(=O)n1-c1cccc(C(F)(F)F)c1	10.5%	62.9%	-19.4% (active)	10.5%	5.79% (active)	-0.871% (active)	-59.7% (active)	-0.381% (active)	12.5%	27.2%
CC(C)(C)OC(=O)NCc1ccc(CNc2c([N+](=O)[O-])cnc3ccccc23)cc1	74%	83.8%	57.1%	70.8%	87.4%	68.9%	2.87% (active)	58.4%	35.4%	89.4%
CC1=C(C)C(=O)C(Nc2ccc(C)cc2)=C(Br)C1=O	95.9%	108%	89%	101%	104%	87.8%	94%	92.2%	29.9%	112%
NC(N)=NS(=O)(=O)c1ccc(N=Nc2c(N)nn(-c3ccc([N+](=O)[O-])cc3[N+](=O)[O-])c2N)cc1	99.9%	105%	94.7%	99.8%	99.9%	92.8%	99%	95.2%	97.2%	109%
O=C(Nc1cccc(C(F)(F)F)c1)N1CCN(c2cc(-c3cn(-c4ccccc4)nc3-c3cccc(O)c3)ccn2)CC1	22.2%	24.5%	71.8%	57.4%	48.1%	28.2%	40.2%	40%	25.5%	55%
CN1CCN(c2ccc(C(=O)/C=C/c3cc(F)cc(C(F)(F)F)c3)cc2)CC1	27.5%	15.9%	59.9%	81.7%	51.4%	60.2%	71.3%	82.8%	7.73% (active)	96.3%
C1=CC(c2nn3c(-c4ccccc4)nnc3s2)=Cc2ccccc2O1	23.5%	82.1%	78.3%	74.9%	84.9%	80.5%	95.6%	74%	-24.4% (active)	30.6%
CCCCCCN1C=C/C(=C\C(=O)n2ccc3ccccc32)c2ccccc21	79.6%	65.1%	65.8%	56.7%	46.9%	58.6%	30.8%	57.9%	18.7%	101%
